Inconclusive results are not listed. Active and inactive are the calls of the source. Calls come from the whole dose curve; as a rule, active = well fitted inhibition curve with a large enough effect; inconclusive = small, poorly fitted or top-dose-only effect, or another doubt; inactive = no such curve, though single readings can be large or run the other way.
biological target: Neuropeptide S receptor (Homo sapiens) (UniProt Q6W5P4); experiment: Confirmation Concentration-Response Assay for Antagonists of the Neuropeptide S Receptor: Robust Characterization of Calcium Signal Transduction; details: CHO-NPSR cells, NPS-induced calcium fluorescence (FDSS); series mostly up to 31.6 µM
Sequence (Q6W5P4 whole entry, looked up): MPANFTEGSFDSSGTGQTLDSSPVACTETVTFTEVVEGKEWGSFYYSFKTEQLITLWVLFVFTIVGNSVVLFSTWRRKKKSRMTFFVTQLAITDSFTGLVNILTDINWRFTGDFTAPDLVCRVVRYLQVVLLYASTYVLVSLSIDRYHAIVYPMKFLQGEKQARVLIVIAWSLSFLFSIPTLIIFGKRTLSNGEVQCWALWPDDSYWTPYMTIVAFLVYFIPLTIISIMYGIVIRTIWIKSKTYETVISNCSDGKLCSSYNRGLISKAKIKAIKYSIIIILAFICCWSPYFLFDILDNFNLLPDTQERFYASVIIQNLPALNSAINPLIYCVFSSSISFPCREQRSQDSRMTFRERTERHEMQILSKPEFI
Source text: NIH Chemical Genomics Center [NCGC] NIH Molecular Libraries Probe Production centers Network [MLPCN] MLPCN Grant: X01-DA026210-01 Assay Submitter (PI): Heilig, Markus Alexander NCGC Assay Overview: Neuropeptide S receptor (NPSR), previously known as GPR154, is a recently de-orphanized G protein coupled receptor. Its endogenous ligand is the 20 amino acids peptide Neuropeptide S (NPS). […] NPS and its receptor are found in various tissues. Specifically they are highly expressed in brain areas that have been implicated in modulation of arousal, stress and anxiety. Central administration of NPS in mice produces an unusual profile of activity by inducing wakefulness and arousal, while at the same time suppressing anxiety. Therefore, NPSR may represent a novel drug target for the treatment of sleep and anxiety disorders. To identify NPSR antagonists, we developed a cell-based assay with transfected NPS receptor. NPS can stimulate the production of cAMP as well as release intracellular calcium in Chinese hamster ovary cells stably expressing NPS receptor. This change in intracellular calcium can be detected using a calcium indicator dye on a calcium imaging plate reader system (FDSS). This particular assay uses a high density of sampling across concentration-response space to establish more confidence estimates of potency.
NCGC Assay Protocol Summary: A Chinese hamster ovary (CHO) cell line stably expressing the NPS receptor (CHO-NPSR) was obtained from Dr. Heilig lab at NIAAA and maintained in F-12 Kaighn's media (Invitrogen, Carlsbad, CA, 21127) supplemented with 10 % FBS, 100 units/ml penicillin, 100 ug/ml streptomycin and 250 ug/ml geneticin at 37C, 5% CO2 in a humidified atmosphere. Before the assay, aliquots of cells were frozen and stored at -135C. The assay was performed on a FDSS-7000 kinetic plate reader in 1536-well format. For both agonist (1-220s) and antagonist (221-400s) phases, the maximums of kinetic fluorescence responses were converted separately into text files using the instrument's software data export utility. Data for agonist response were normalized to the controls for basal activity (DMSO only) and 100% activation (NPS). […] AC50 values were determined from concentration-response data modeled with the standard Hill equation. NPS 1536-well FDSS assay protocol: (1) Frozen CHO-NPSR cells were thaw, washed once with fresh media and resuspended in F-12 Kaighn's media supplemented with 10 % FBS, 100 units/ml penicillin and 100 ug/ml streptomycin. Cells were plated at 3 ul/well (1200 cells) to black, clear-bottom, tissue-culture treated 1536-well plates, and then cultured at 37C, 5 % CO2 for 16 to 30 hours. (2) Add 3 ul of calcium dye (from High Performance PBX Calcium Assay Kit, BD Biosciences). The calcium dye was prepared according to the manufactory's instruction. (3) Incubation at 37C, 5 % CO2 for 60 to 120 min. (4) Load plates to FDSS-7000. The following steps were performed on FDSS-7000. (5) Record fluorescent background (Ex 480 nm, Em 520-560 nm) for 10 s. (6) Add 23 nl/well of compound in DMSO solution. The final titration for each compound was between 0.6 nM and 46 uM. Record agonist response for 210 s. (7) Add 2 ul of stimulation reagent (1X HBSS buffer, 0.1% BSA, 60 nM NPS). Record antagonist response for 140 s. Keywords: MLSMR, MLPCN, NIH Roadmap, qHTS, NCGC, NPS, Neuropeptide S Antagonists

**Q.** For `S=P(c1ccccc1)(c1ccccc1)c1c[n+](C/C=C/c2ccccc2)c2ccccn12`, which Potency is on record?
**A.** 31.8 nM (active)

**Q.** How did the Potency turn out when `COc1cccc(C2c3c(ncn(-c4ccccc4Br)c3=N)Oc3ccc4ccccc4c32)c1` (stereo not given) was run?
**A.** 2760 nM (active)

**Q.** For `COc1ccc(C2c3c(nc(CCCc4ccccc4)[nH]c3=O)Oc3ccc4ccccc4c32)cc1OC` (stereo not given), which Potency is on record?
**A.** inactive

**Q.** For `N=c1c2c(ccn1CCCCc1ccccc1)Oc1ccc3ccccc3c1C2c1ccccc1` (stereo not given), which Potency is on record?
**A.** inactive

**Q.** For `COc1cccc(C2c3c(ncn(-c4ccc5c(c4)OCO5)c3=N)Oc3ccc4ccccc4c32)c1` (stereo not given), which Potency is on record?
**A.** 43.8 nM (active)

**Q.** For `COc1cccc(C2c3c(ncn(-c4cccc(C)c4)c3=N)Oc3ccc4ccccc4c32)c1` (stereo not given), which Potency is on record?
**A.** 3910 nM (active)

**Q.** How did the Potency turn out when `COc1cccc(C2C(C#N)=C(NC(=O)CCc3ccccc3)Oc3ccc4ccccc4c32)c1` (stereo not given) was run?
**A.** inactive

**Q.** How did the Potency turn out when `COc1cccc(C2c3c(ncn(-c4ccccc4)c3=N)Oc3ccc4ccccc4c32)c1OC` (stereo not given) was run?
**A.** 981 nM (active)

**Q.** How did the Potency turn out when `COc1cccc(C2c3c(ncn(-c4ccccc4-c4ccccc4)c3=N)Oc3ccc4ccccc4c32)c1` (stereo not given) was run?
**A.** 8740 nM (active)

**Q.** For `COc1cccc(C2c3c(ncn(-c4ccc(-c5ccccc5)cc4)c3=N)Oc3ccc4ccccc4c32)c1` (stereo not given), which Potency is on record?
**A.** inactive

**Q.** For `CCOC(=O)CCC(=O)Nc1ncnc2c1C(c1ccccc1)c1c(ccc3ccccc13)O2` (stereo not given), which Potency is on record?
**A.** 1240 nM (active)

**Q.** With `COc1cccc(C2c3c(ncn(CCN4CCOCC4)c3=N)Oc3ccc4ccccc4c32)c1` (stereo not given) as the molecule, how does the Potency read?
**A.** 1740 nM (active)

**Q.** With `Nc1ncnc2c1C(c1ccccc1)c1c(ccc3ccccc13)O2` (stereo not given) as the molecule, how does the Potency read?
**A.** 139 nM (active)

**Q.** With `COc1ccc(C2c3c(n(CCCc4ccccc4)cnc3=N)Oc3ccc4ccccc4c32)cc1OC` (stereo not given) as the molecule, how does the Potency read?
**A.** 4920 nM (active)

**Q.** How did the Potency turn out when `CCOC(=O)CCCC(=O)Nc1ncnc2c1C(c1ccccc1)c1c(ccc3ccccc13)O2` (stereo not given) was run?
**A.** 2200 nM (active)

**Q.** For `CCOC(=O)c1ccc(-n2cnc3c(c2=N)C(c2cccc(OC)c2)c2c(ccc4ccccc24)O3)cc1` (stereo not given), which Potency is on record?
**A.** 2460 nM (active)

**Q.** For `COc1cccc(C2c3c(ncn(-c4cccc(Cl)c4)c3=N)Oc3ccc4ccccc4c32)c1` (stereo not given), which Potency is on record?
**A.** 4380 nM (active)

**Q.** For `CCOc1ccc(C2c3c(ncn(-c4ccccc4)c3=N)Oc3ccc4ccccc4c32)cc1OCC` (stereo not given), which Potency is on record?
**A.** 2460 nM (active)

**Q.** Which Potency does the source give for `O=C(Nc1ncnc2c1C(c1ccccc1)c1c(ccc3ccccc13)O2)c1ccccc1` (stereo not given) here?
**A.** 4920 nM (active)

**Q.** How did the Potency turn out when `N#CC1=C(NC=NCc2ccccc2)Oc2ccc3ccccc3c2C1c1ccccc1` (stereo not given) was run?
**A.** 779 nM (active)

**Q.** Which Potency does the source give for `COc1cccc(C2c3c(ncn(-c4ccccc4C#N)c3=N)Oc3ccc4ccccc4c32)c1` (stereo not given) here?
**A.** 3100 nM (active)

**Q.** How did the Potency turn out when `COc1cccc(C2c3c(ncn(CCCN4CCOCC4)c3=N)Oc3ccc4ccccc4c32)c1` (stereo not given) was run?
**A.** 1390 nM (active)

**Q.** Which Potency does the source give for `COc1cccc(C2C(C#N)=C(NC(=O)NCc3ccccc3)Oc3ccc4ccccc4c32)c1` (stereo not given) here?
**A.** inactive

**Q.** For `N=c1c2c(ccn1-c1ccccc1)Oc1ccc3ccccc3c1C2c1ccccc1` (stereo not given), which Potency is on record?
**A.** 220 nM (active)

**Q.** How did the Potency turn out when `O=C(c1ccccc1)N(C(=O)c1ccccc1)c1ncnc2c1C(c1ccccc1)c1c(ccc3ccccc13)O2` (stereo not given) was run?
**A.** 438 nM (active)

**Q.** Which Potency does the source give for `COc1ccc(C2c3ccc4ccccc4c3Oc3ncn(CCN4CCOCC4)c(=N)c32)cc1OC` (stereo not given) here?
**A.** 3480 nM (active)

**Q.** Which Potency does the source give for `COc1cccc(C2c3c(ncn(-c4cccnc4)c3=N)Oc3ccc4ccccc4c32)c1` (stereo not given) here?
**A.** 1740 nM (active)

**Q.** `CC(C)(C)OC(=O)Nc1ncnc2c1C(c1ccccc1)c1c(ccc3ccccc13)O2` (stereo not given) was tested. Which Potency did it give?
**A.** inactive

**Q.** With `COc1ccc(C2c3c(ncn(Cc4ccccc4)c3=N)Oc3ccc4ccccc4c32)cc1OC` (stereo not given) as the molecule, how does the Potency read?
**A.** 619 nM (active)

**Q.** How did the Potency turn out when `COc1cccc(C2c3c(ncn(-c4ccccn4)c3=N)Oc3ccc4ccccc4c32)c1` (stereo not given) was run?
**A.** 4920 nM (active)

**Q.** For `COc1cccc(C2c3c(ncn(-c4ccccc4OC)c3=N)Oc3ccc4ccccc4c32)c1` (stereo not given), which Potency is on record?
**A.** 1240 nM (active)

**Q.** Which Potency does the source give for `COc1cccc(C2c3c(ncn(-c4ccncc4)c3=N)Oc3ccc4ccccc4c32)c1` (stereo not given) here?
**A.** 3910 nM (active)

**Q.** How did the Potency turn out when `COc1ccc(C2c3ccccc3Oc3ncn(CCN4CCOCC4)c(=N)c32)cc1OC` (stereo not given) was run?
**A.** 619 nM (active)

**Q.** `COc1cccc(C2c3c(ncn(-c4ccc(NC(C)=O)cc4)c3=N)Oc3ccc4ccccc4c32)c1` (stereo not given) was tested. Which Potency did it give?
**A.** 4380 nM (active)

**Q.** Which Potency does the source give for `O=C(Cc1ccccc1)Nc1ncnc2c1C(c1ccccc1)c1c(ccc3ccccc13)O2` (stereo not given) here?
**A.** 1100 nM (active)

**Q.** How did the Potency turn out when `COc1cccc(C2c3c(ncn(-c4ccc(Br)cc4)c3=N)Oc3ccc4ccccc4c32)c1` (stereo not given) was run?
**A.** 3100 nM (active)

**Q.** Which Potency does the source give for `O=C(CCc1ccccc1)Nc1ncnc2c1C(c1ccccc1)c1c(ccc3ccccc13)O2` (stereo not given) here?
**A.** 1960 nM (active)

**Q.** How did the Potency turn out when `COc1ccc(C2c3ccc(OCc4ccccc4)cc3Oc3ncn(CCN4CCOCC4)c(=N)c32)cc1OC` (stereo not given) was run?
**A.** 11000 nM (active)

**Q.** For `COc1ccc(C2c3c(nc(Cc4ccccc4)[nH]c3=O)Oc3ccc4ccccc4c32)cc1OC` (stereo not given), which Potency is on record?
**A.** inactive

**Q.** Which Potency does the source give for `N=c1c2c(ncn1-c1ccccc1)Oc1ccc3ccccc3c1C2c1ccc2c(c1)OCCO2` (stereo not given) here?
**A.** 276 nM (active)
